Laboratory results from PubChem BioAssay AID1469 (National Center for Advancing Translational Sciences (NCATS), 2008).
Screen size: about 280,000 compounds; about 180 (0.064%) were called active. The sample holds actives, similar compounds and a random draw of the others, so the mix is not that of the screen. Calls follow the shape of the dose curve; as a rule, active = well fitted inhibition curve with a large enough effect; inconclusive = small, poorly fitted or top-dose-only effect, or effect the other way; inactive = flat fitted curve, though single readings scatter.

Molecular target: Thyroid hormone receptor beta (Homo sapiens) (UniProt P10828)
Sequence (P10828 whole entry, looked up): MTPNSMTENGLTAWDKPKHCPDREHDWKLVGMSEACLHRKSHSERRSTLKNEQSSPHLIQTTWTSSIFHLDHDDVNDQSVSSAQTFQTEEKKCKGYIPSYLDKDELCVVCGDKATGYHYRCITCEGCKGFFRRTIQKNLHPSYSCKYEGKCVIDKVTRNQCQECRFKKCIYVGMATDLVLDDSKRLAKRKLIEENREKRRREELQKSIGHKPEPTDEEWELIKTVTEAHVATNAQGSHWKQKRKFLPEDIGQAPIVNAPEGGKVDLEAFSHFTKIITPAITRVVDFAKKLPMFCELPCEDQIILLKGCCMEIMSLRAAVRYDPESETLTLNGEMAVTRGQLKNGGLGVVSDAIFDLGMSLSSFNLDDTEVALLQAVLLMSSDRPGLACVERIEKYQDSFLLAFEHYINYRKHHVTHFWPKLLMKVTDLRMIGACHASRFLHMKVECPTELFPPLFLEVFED
Experiment: qHTS for Inhibitors of the Interaction of Thyroid Hormone Receptor and Steroid Receptor Coregulator 2; also: nearly all actives have a fitted effect of over 50% in size;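 as to activity change, negative = inhibition: plate controls were bound peptide for no effect and peptide without receptor for full effect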
Details: TRbeta-SRC2 peptide binding, fluorescence polarization, receptor liganded with 1 µM T3; series mostly up to 106 µM; activity change, negative = inhibition: at the top concentration
Excerpt: NIH Molecular Libraries Probe Production Network [MLPCN]
NIH Chemical Genomics Center [NCGC]
Assay Provider: R. Kip Guy, St. Jude Children's Research Hospital
Thyroid receptor (TR) regulates many homeostatic processes including basal metabolism, cardiovascular function, body weight, and lipid trafficking. TR modulators are potential therapeutics for obesity and hyperlipidemias but current thyroid analogs have undesirable side effects, particularly cardiac stimulation. To identify inhibitors that specifically prevent the interaction of TR with the steroid receptor coregulator 2 (SRC2), a fluorescence polarization assay was screened. This assay detects interaction of the ligand-binding domain of human TRb with a Texas Red labeled SRC2 peptide, corresponding to a 20 amino acid region of the nuclear receptor interaction domain (Arnold et al., 2006). Small molecule inhibitors that block the interaction of TR and SRC2 are detected by a decrease in fluorescence polarization.
Arnold, L. A.; Estebanez-Perpina, E.; Togashi, M.; Shelat, A.; Ocasio, C. A.; McReynolds, A. C.; Nguyen, P.; Baxter, J. D.; Fletterick, R. J.; Webb, P.; Guy, R. K. A high-throughput screening method to identify small molecule inhibitors of thyroid hormone receptor coactivator binding. Sci STKE 2006, p 13.
NCGC Assay Protocol Summary:
For screening, 5 uL/well 0.6 uM TRb and 20 nM SRC2 Texas Red in protein buffer (20mM Tris hydrochloride, 100mM NaCl, 10% glycerol, 1mM EDTA, 0.01% NP-40, 1mM DTT, 1uM T3 and 5% DMSO) was dispensed into black solid 1536-well plates (Grenier) using a solenoid-based dispenser. Following transfer of 23 nL compound or DMSO vehicle by a pin tool, the plates were centrifuged 15 s at 1000 RPM and incubated 5 hr at ambient temperature. The plates were read by an Envision (Perkin Elmer) to detect fluorescence polarization of SRC2 Texas Red (555 nm excitation and 632 nm emission). Data were normalized to unbound (all components except TRb) and bound SRC2 Texas Red controls. In this assay, we provide % activity data for each concentration as well as potencies for the active compounds.
Keywords: NIH Roadmap, MLPCN, MLI, MLSMR, qHTS, NCGC, qHTS, thyroid hormone receptor, steroid receptor coactivator, fluorescence polarization
Potency is read from the fitted curve at half-maximal effect.

Activity change, negative = inhibition, inactive:
COC(=O)CC1Oc2ccccc2-n2cc(-c3ccccc3)nc21 (centres undefined) 2.42%, COc1ccc(C)cc1NC(=O)C(=O)NCCc1sc(-c2cccc(C)c2)nc1C 2.44%, CCOc1cccc(CC(=O)N2CCc3c([nH]c4ccccc34)C2c2ccc(OC)cc2)c1OCC (centres undefined) -4.13%, Cc1c(C)n(Cc2ccc(Cl)cc2)c2ccc(C(=O)NCCc3ccc(S(N)(=O)=O)cc3)cc12 -3.01%, Cc1cccc(Cn2c(SCc3ccc(C(=O)N4CCC(C)CC4)cc3)nc3ccncc32)c1 5.36%, CCOC(=O)N1CCc2c(sc(NCc3cccc(F)c3)c2C(=O)Nc2ccccc2OCC)C1 -2.15%, CN(CC(=O)Nc1ccccc1F)S(=O)(=O)c1ccc2c(c1)c(=O)n(C)c(=O)n2C 2.82%, CCOC(=O)c1ccc(N2C(=O)c3n[nH]c(-c4ccco4)c3C2c2ccc(O)cc2)cc1 (centres undefined) -1.97%, Cc1ccc(OCCSc2nc(-c3cccs3)nc3cc(=O)[nH]n23)cc1Cl -6%, CCOc1ccc2oc(=O)cc(CN3CCN(C(=O)c4ccc(F)cc4)CC3)c2c1 -8.37%, COc1cc(OC)c(NC(=O)N2CC3CCCN3c3ccccc32)cc1Cl (centres undefined) 7.62%, O=S(=O)(c1ccc2nc(NCc3ccccc3Cl)ccc2c1)N1CCCCC1 -4.04%, COc1ccccc1N1CCN(C(=O)C2CCN(S(=O)(=O)c3c(C)noc3/C=C/c3ccc(C)cc3)CC2)CC1 7.45%, CCOC(=O)c1c(C)oc2nc(C)nc(N3CCN(c4ccc(OC)cc4)CC3)c12 4.33%, Cc1ccc(CN2CCc3nc(N4CCN(C)CC4)ncc3C2)cc1 -3.16%, CC(=O)Nc1ccc(NC(=O)c2cc3sccc3n2Cc2ccc(F)cc2)cc1 -11.5% [at 53 µM], Cc1cccc(N2CCN(C3=C(c4ccccc4)C(=O)c4ccccc43)CC2)c1C -3.14%, O=c1cc(CSc2ncn[nH]2)[nH]c2ccc(F)cc12 -0.923%, CC(C)c1ccc(S(=O)(=O)Nc2ccc(O)c(Sc3nc4ccccc4s3)c2)cc1 5.12%, CCN(CC)c1ccc(NS(=O)(=O)c2cc(-c3cc(C)no3)ccc2C)c(C)c1 7.58%, Cc1ccc(NC(=O)c2oc3ccc(S(=O)(=O)N4CCCCC4)cc3c2C)cc1Cl -6.34%, CCN(Cc1ccccc1)C(=O)c1cn(-c2cccc(OC)c2)c(=O)c2ccccc12 0.692%, CCN1CCN(c2ncc3c(n2)CC(c2ccccc2O)CC3=O)CC1 (centres undefined) 4.08%, COC(=O)c1sc(=S)n(-c2ccc(Cl)cc2)c1C -4.22%, COc1cc(NC(=O)c2noc3c2CSc2ccccc2-3)cc(OC)c1OC 3.67%, CCOc1ccccc1CNC(=O)Nc1cn(CC(C)C)c(=O)c2ccccc12 -27.3%, COc1cccc(NC(=O)CSc2cc(=O)n(C)c3ccc(Cl)cc23)c1 -5.98%, COc1ccc(CC(=O)Nc2nnc3n2CCS3)cc1OC 5.54%, Cc1cccc(N2CCN(C(=O)CCn3c(=O)c4cccn4c4cccnc43)CC2C)c1 (centres undefined) 4.81%, Cc1ccc(-c2nc3ccccn3c2Nc2c(C)cccc2C)o1 2.13%, CCOc1ccc(S(=O)(=O)Nc2ccc3oc4c(c3c2)CC(C)CC4)cc1 (centres undefined) 6.9%, COc1ccc2cc(CNc3ccc(OC)c(OC)c3)c(=O)n(CC(=O)Nc3ccccc3F)c2c1 -2.35%, Clc1ccc(CSc2nncn3c2cc2occc23)cc1 3.3%, COc1ccc(N2CCN(S(=O)(=O)CCNC(=O)C(c3ccccc3)c3ccccc3)CC2)cc1 1.78%, Cc1ccc2nc(-c3ccc(O)cc3)c(Nc3ccc4c(c3)OCO4)n2c1 -5.88%, CC1(C)C(=O)N(Br)C(=O)N1Br -5.8% [at 201 µM], CCOc1ccccc1N(CC)C(=O)c1cc2ccc3cccnc3c2[nH]1 -10.7%, CC(=O)c1ccc(NC(=O)CSc2c(C(C)C)cnc3c2c(=O)n(C)c(=O)n3C)cc1 4.88%, CCOC(=O)C1CCCN(C(=O)Cn2ncc3c(C)n(Cc4ccc(F)cc4)c(C)c3c2=O)C1 (centres undefined) -3.95%, CCNS(=O)(=O)c1cc(-c2nnc(Nc3cccc(C(F)(F)F)c3)c3ccccc23)ccc1C 8.87%, COc1ccc(-n2ccnc(NCCc3ccc(Cl)cc3)c2=O)cc1OC 5.85%, COc1ccc(-c2onc(C)c2C)cc1S(=O)(=O)NCC1CCN(Cc2cccc(F)c2)CC1 2.95%, O=C(N/N=C/c1c(Cl)[nH]c2ccccc12)c1sc2ccccc2c1Cl 0.527%, Cc1cc(C)cc(NC(=O)c2cnc3sc(N4CCCC4)nn3c2=O)c1 4.33%, Cc1cc(C)cc(Nc2ncnc3onc(-c4ccc(F)cc4)c23)c1 3.63%, CCCn1c2ccccc2c2cnn(CC(=O)NCC3CCN(Cc4ccc(C)cc4)CC3)c(=O)c21 0.484%, CCN(CC)c1ccc(NC(=O)CN2C(=O)c3cccnc3Oc3ccc(Cl)cc32)c(C)c1 0.578%

Potency, active:
Oc1ccc(N=Cc2sc3ccccc3c2Cl)cc1 14.1 µM, CC1CCCCC1NC(=O)/C(C#N)=C/C=C/c1ccccc1[N+](=O)[O-] (centres undefined) 39.8 µM
